Data on 53 molecules can be found in ChEMBL document CHEMBL4513216, “Probing the Open Global Health Chemical Diversity Library for Multistage-Active Starting Points for Next-Generation Antimalarials” (ACS Infect Dis, 2020).

Hit rate of the full screen: of about 69,000 compounds, about 8,600 (12%) showed an effect of 50% or more. The sample holds strong results, similar compounds and a random draw of the others, so the mix is not that of the screen.

The test system of the test is Plasmodium berghei. As to the kind of experiment: Screen against P. berghei liver stage (PbLuc), transformed with Luciferase, at 10uM. It counts as functional, HepG2. As to conditions: tested at 10 uM.
Take `Cc1cc2c(=O)n3c(nc2s1)CCN(C(=O)c1ccn(C)n1)CC3`: the INHIBITION is 0.301%. As for `CSc1ccccc1C(=O)N1CCN(C)C2(CCC(=O)N(C)CC2)C1` (stereo not drawn), the INHIBITION was 46.7%. On to `Cc1cccc(CN2CCc3nnc(CN4CCCCC4)n3CC2)n1`, for which the INHIBITION is recorded as -89.8%. In the case of `O=C(NCCn1ccnc1-c1cc2n(n1)CCCNC2)c1ccncc1`, the INHIBITION is listed as 32%. For the molecule `CN(C)C(=O)N1Cc2ncn(C)c2C(COCC2CCOCC2)C1` (stereo not drawn), the INHIBITION is 6.6%.

Turning to `O=C(CCc1cccnc1)N1CCC2(CCN(CC3CCCC3)C2)C1` (stereo not drawn), the INHIBITION came out at -7.2%. Take `NS(=O)(=O)c1cnn(CC(=O)Nc2c(Cl)cccc2Cl)c1`: the INHIBITION is 42.3%. For `NC(=O)C1CCN(c2nccc(-c3c[nH]nc3C3CCCCC3)n2)CC1`, the INHIBITION was found to be 57.5%.

As for `CN(C)C(=O)CN1CCC2(CCCN(Cc3cccn3C)C2)C1=O` (stereo not drawn), the INHIBITION was determined as -10.2%. Consider `Cc1nc2ccc(C(=O)N3C[C@@H](O)[C@H](N4CCN(C)CC4)C3)cc2[nH]1`, for which the INHIBITION is recorded as 46%.

With `Cc1nc(-c2ccnc(N3CCNCC3)n2)no1`, the INHIBITION was -17%. For `CCn1cnnc1CNC(=O)N1CCN(c2nccs2)CC1`, the INHIBITION is on record as 27.8%. As to `CCOc1cc([C@H]2N[C@@H](c3nc(C)cs3)Cc3ccsc32)ccc1OC`, the INHIBITION is listed as 75%. Take `CCc1ccc(CNC(=O)N2CCN(Cc3cc(C)on3)CC2)s1`: the INHIBITION is 7.12%. With `CCc1nccn1C1CCCN(C(=O)c2ccc3c(c2)OCCO3)C1` (stereo not drawn), the INHIBITION was found to be 52.5%.

Take `Cc1c(-c2cccs2)nn2c(=O)c3c([nH]c12)CN(C(=O)C1CC1)C3`: the INHIBITION is 43.7%. Regarding `O=C1CSC(c2ccc(Cl)cc2Cl)c2c(n(C3CCOCC3)[nH]c2=O)N1` (stereo not drawn), the INHIBITION was found to be 54.5%. Regarding `CS(=O)(=O)NC(=O)c1nnn(-c2ccccc2)c1C1CC1`, the INHIBITION is given as 8.64%. As for `Cc1csc(N2CCCN(C(=O)Cc3ccc(C)s3)CC2)n1`, the INHIBITION is reported as 69.8%. Turning to `O=C(c1cc(=O)n(-c2ccccc2)[nH]1)N1CCOC(C(F)(F)F)C1` (stereo not drawn), the INHIBITION is 63.6%.

Take `CCC(Nc1nc(C)nc2onc(C)c12)c1nc(C)c(C)s1` (stereo not drawn): the INHIBITION is recorded as 70%. `CC(C)CN(CC(=O)O)C(=O)c1ccc(F)cc1`: the INHIBITION worked out at 17.7%. With `CCCN(CCC)C(=O)c1cnn(C)c1C` the figure was 51.3%; with `CCS(=O)(=O)N1C[C@@H]2CN(Cc3cnn(C)c3)CCO[C@@H]2C1`, -13%. With `Cc1cnc(C(=O)N2Cc3ccccc3OC3(CCOCC3)C2)cn1` the figure was -6.92%. For the molecule `CN(Cc1cc(C(C)(C)C)n[nH]1)C(=O)CCC(=O)NC1CCCC1`, the INHIBITION is 32.1%.

`CNC(=O)[C@@]12CCO[C@@H]1CCN(S(=O)(=O)c1ccccc1)C2`: the INHIBITION is 42.7%. Consider `C[C@H]1C[C@@H]2CCN(C(=O)c3cccn3C)C[C@H]2O1`, for which the INHIBITION is 25%. For the molecule `Cc1cc(CN2CCN(CC(O)c3ccc4c(c3)OCO4)CC2)no1` (stereo not drawn), the INHIBITION was -1.14%. With `COc1ccc(OC)c(CNC2CCCN(c3cccnn3)C2)c1` (stereo not drawn), the INHIBITION was 30.5%. With `COc1cc(CN2CC[C@@H](N3CCCCCC3)[C@H](O)C2)cc(Cl)c1OC`, the INHIBITION came out at 1.56%. `Cc1c(Cl)cc(C(=O)N(CCO)Cc2nccn2C)cc1Cl`: the INHIBITION is reported as -8.47%.

For `CCS(=O)(=O)c1ccc(N2CCC(NC(=O)C3CCCCC3)CC2)cc1`, the INHIBITION turned out to be 37.7%.

As for `COC(=O)c1ccn(CC(=O)Nc2nn(CC3CC3)c3ccccc23)n1`, the INHIBITION is 32.3%. For the molecule `Cn1nc(C(=O)N2CCOCC2)c2c1CN(CC1CCC1)C2`, the INHIBITION amounted to 53%.

With `CCS(=O)(=O)c1ccc2oc([C@H]3CCN(Cc4cccnc4)C3)nc2c1`, the INHIBITION came to 19.8%.

Turning to `Cc1csc(C(Cc2cccs2)NCc2cc3c(cc2C)OCO3)n1` (stereo not drawn), the INHIBITION stood at 45.45%. In the case of `COC[C@@H]1CN(C)C(=O)[C@@H]2CCN(Cc3ccco3)CC[C@H]12`, the INHIBITION is 54.1%. Turning to `Cc1ccc(C(=O)O)cc1CNC(=O)CN1CC(C)(C)[C@@](C)(O)C1`, the INHIBITION was found to be 28.7%. Take `CN1CCCC(NC(=O)c2ccc(C(=O)c3cc[nH]c3)cc2)C1` (stereo not drawn): the INHIBITION is reported as 44.2%. As for `CN(C)CC1CN(C(=O)NCc2ccccc2)Cc2nccn2C1` (stereo not drawn), the INHIBITION is on record as 13.5%. With `CSc1ccccc1CN1C[C@H]2CC[C@@H](C1)N(CC1CC1)C2=O` the figure was 28.3%; with `Cc1oc(-c2cc(F)cc(F)c2)nc1CN1C[C@@H](C)NC[C@@H]1C`, -6.61%. With `CN1C(=O)C2(CCN(CC3CCC3)C2)c2ccccc21` (stereo not drawn), the INHIBITION is listed as 88.2%. As to `Cc1cc(CN2CCN(c3ccnc(-c4ccccc4)n3)CC2)no1`, the INHIBITION is 2.29%. With `COCCN1CCC2(CCCN(C(=O)c3cncn3C)C2)CC1`, the INHIBITION was found to be 49.7%. Take `CN(C)c1ncc(-c2cncn2CCc2ccc3c(c2)OCCO3)cn1`: the INHIBITION is reported as -12.3%.

Turning to `O=S(=O)(Cc1ccccc1F)NCCCN1CCCCC1`, the INHIBITION was 36.3%. On to `O=C(c1ccncc1)N1CCC2(CC1)CCN(Cc1ccccn1)C2=O`, for which the INHIBITION was determined as 14.6%. For `CCc1nc(Cn2ccnc2-c2nccn2C)no1`, the INHIBITION is given as 45.2%. Consider `CSc1ccc(C(C(=O)O)N2CCC(CO)CC2)cc1` (stereo not drawn), for which the INHIBITION stood at 53.9%. Take `CC(NC(=O)CN1C=Nc2ccccc2S1(=O)=O)c1ccccc1` (stereo not drawn): the INHIBITION was determined as -18.5%.

In the case of `CN(Cc1cnccn1)C(=O)c1ccnc(OC2CCC2)c1`, the INHIBITION is 36.3%.
